The text below walks through data of PubChem BioAssay.

Values joined by “and” are separate entries in the source; they are usually repeats but may differ in a detail not shown here. Identical values can stand only once. Some compounds were tested as several samples or in several runs, with calls that do not always agree. Active and inactive are the calls of the source.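 How the source made its calls, unless noted: active means mean z-score across replicates of 1.96 or higher in either the MELAS or the Rieske mutant cell line; inactive means the rest.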

Assay [1] can be described thus: liver-stage malaria parasite growth inhibition, primary screen, cell-based, HepG2, luciferase luminescence, HepG2 viability (AID 624349; in the data active means parasite load remaining mostly below about 12%, no sharp cut-off; inactive means mostly above about 10%;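 further: 100% = mean of DMSO negative control wells on the same plate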). The note with it: P. berghei liver stage in HepG2, luciferase luminescence, concentration not given here; parasite load remaining: stronger effect = lower value; viability: measured here: HepG2 viability without parasites.
The nature of assay [2]: stimulators of nuclear beta-catenin in C2C12, primary screen, imaging, WNT3A-conditioned medium, mouse C2C12, NPC library (AID 1117326; in the data active means nuclear beta-catenin stimulation mostly above about 4.2%, no sharp cut-off; inactive means mostly below about 10%). Particulars: stronger effect = higher value.
A short description of assay [3]: stimulators of insulin release from INS-1E, primary screen, cell-based, 5 mM glucose, NPC library (AID 1117329;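 active means compound raises insulin release from rat beta cells at 5 mM glucose, no numeric limit stated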). Particulars: rat INS-1E insulin secretion, at 10 µM, stronger effect = higher value.
Assay [4] in a line: growth inhibition of GSK3B-pretreated HCT116 cells – cell-based, CellTiter-Glo, 0.2 to 20 µM (AID 1117336;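 active means compounds lowering colon cancer cell viability after pretreatment blocking the GSK3B kinase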). The note with it: HCT116 viability after GSK3B inhibitor, at 20 µM, stronger effect = higher value. (In general: Cellular ATP, detected with luciferase, serves as a proxy for viable cell number.)
Assay [5] is described as follows: inhibition of endothelial tube formation, primary screen, imaging, VEGF stimulated, CD31 staining, tube area, NPC library (AID 1117340;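 active means compound that reduces growth-factor-driven endothelial tube area in a mixed cell culture, no cutoff stated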). The note with it: VEGF-stimulated ADSC/ECFC co-culture, at 10 µM, stronger effect = higher value.
Assay [6] can be described thus: glucagon-like peptide 1 release enhancers, primary assay, NCI-H716 cell line, NPC library (AID 1117341;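 active means compound raises GLP1 secretion from the human gut endocrine cells, with no numeric limit stated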). The note with it: NCI-H716 cells, at 10 µM, stronger effect = higher value.
The nature of assay [7]: HCT116 colon cancer cell growth inhibition, primary screen, CellTiter-Glo luminescence, NPC library (AID 1117342;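 active means compounds that lower survival of HCT116 colon cancer cells in the luminescence readout, no numeric limit stated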). The note with it: at 20 µM (top of the series).
Assay [8] in a line: CellTiter-Glo luminescent readout of SW480 viability loss, NPC library primary (AID 1117343;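 active means compounds that lower viability of the colon cancer cells in the luminescence readout, with no numeric limit stated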). The note with it: CellTiter-Glo luminescence; at 20 µM (top of the series) unless noted.
The nature of assay [9]: decreased DLD-1 cellular survival, CellTiter-Glo luminescent readout, NPC compound collection, primary HTS (AID 1117346;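 active means compounds that lower survival of DLD-1 colon cancer cells in the luminescence readout, no cutoff given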). Particulars: DLD-1 viability, CellTiter-Glo luminescence; at 20 µM (top of the series).
A short description of assay [10]: sensitizers of A549 cells to miR-34 induction, primary screen, imaging, A549 dox-inducible miR-34, nuclei and caspase counts (AID 1347080;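 active means compounds whose cell count with miR-34 switched on is under 0.7 times the count with it off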). The note with it: A549 miR-34 inducible, Hoechst nuclei count, 48 h.
Assay [11] can be described thus: survival rescue of mitochondrial mutant cells in low glucose, primary screen, MELAS cybrids, Rieske KO mouse fibroblasts, CellTiter-Glo (AID 1508586).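 Further: z relative to plate mean and SD of compound and empty wells.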
Assay [12] can be described thus: viability rescue of complex I mutant cybrids, primary screen, cell-based, galactose medium, ATP luminescence (AID 1645843;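 active means z-score of at least 1.8 in each of two replicates, scored against plate mean and spread of sample wells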;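 further: positive z means more ATP and so rescue of galactose-driven cybrid death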). Particulars: complex I mutant cybrid cells, 72 h, stronger effect = higher value.
For assay [13], the target named is NAD(+) hydrolase SARM1 (Homo sapiens) (UniProt Q6SZW1). As to the kind of experiment: SARM1 TIR NADase inhibitors, cell lysate, NAD-Glo luminescence (AID 1508614;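 active means compound whose remaining NAD level is above about 45 nM, limit read from the data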). The note with it: SAM-TIR HEK293T lysate NADase, at 1 µM, stronger effect = higher value.
Setting [14] is: stronger effect = lower value, cell number ratio, induced over uninduced.
The mark [15] stands for this setting: measured here: relative caspase fold change +Dox/-Dox.
The mark [16] stands for this setting: measured here: total cells with miR-34 induction, stronger effect = lower value.
Setting [17] is: measured here: total cells without miR-34 induction.
Setting [18] is: MELAS cybrid survival, CellTiter-Glo 48 h, stronger effect = higher value.
Setting [19] is: Rieske KO mouse fibroblast survival, CellTiter-Glo 72 h.

Chain of NAD(+) hydrolase SARM1 (Homo sapiens) (Q6SZW1 whole entry, looked up): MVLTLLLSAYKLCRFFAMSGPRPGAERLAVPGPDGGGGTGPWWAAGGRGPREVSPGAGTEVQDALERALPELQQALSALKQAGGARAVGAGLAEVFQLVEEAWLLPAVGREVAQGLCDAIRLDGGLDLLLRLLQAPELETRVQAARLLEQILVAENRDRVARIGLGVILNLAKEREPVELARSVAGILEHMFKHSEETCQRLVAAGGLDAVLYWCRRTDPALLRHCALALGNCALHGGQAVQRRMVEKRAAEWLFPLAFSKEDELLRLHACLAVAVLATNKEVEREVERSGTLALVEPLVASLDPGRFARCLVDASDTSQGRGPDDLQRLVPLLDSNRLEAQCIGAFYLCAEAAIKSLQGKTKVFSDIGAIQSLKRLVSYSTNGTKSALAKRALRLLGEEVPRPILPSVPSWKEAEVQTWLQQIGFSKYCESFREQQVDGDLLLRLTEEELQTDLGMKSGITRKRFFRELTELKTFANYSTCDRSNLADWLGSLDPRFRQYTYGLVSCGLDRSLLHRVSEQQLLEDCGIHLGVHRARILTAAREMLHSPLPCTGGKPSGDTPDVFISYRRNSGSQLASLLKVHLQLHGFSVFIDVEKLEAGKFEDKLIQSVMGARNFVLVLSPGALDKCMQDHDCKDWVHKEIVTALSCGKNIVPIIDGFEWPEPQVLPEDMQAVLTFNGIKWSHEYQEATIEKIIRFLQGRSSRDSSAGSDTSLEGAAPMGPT

What is called viability is a read-out of living cells in per cent, often relative to untreated cells. Consider `COc1ccc(-c2cc(=S)ss2)cc1`, for which, in [1], the parasite load remaining was 61.1% (inactive). Moreover, in [1], the viability amounted to 107%. In addition, the nuclear beta-catenin stimulation is -1.5% (inactive) in assay [2] (at 10 µM) and -0.3% in assay [2] (stimulation, at 2 µM). Further, the insulin secretion stimulation in [3] was 3.1% (inactive). Moreover, in [4], the viability decrease is 11.9% (inactive). For the same compound, in assay [5], the tube area decrease is -0.7% (inactive). In assay [6], the GLP1 secretion stimulation was -6.2% (inactive). Further, in assay [7], the inhibition of viability is 27.2% (inactive). For the same compound, the viability decrease (inhibition) in [8] was 22.2% (inactive); in assay [9], 11% (inactive). Moreover, the fold change was 0.899 (inactive) in assay [10] (setting [14]) and 1.14 in assay [10] (setting [15]). Moreover, the cell count was determined as 8880 in [10] (setting [16]) and 9880 in [10] (setting [17]). In addition, the z-score in assay [11] (setting [18]) is 0.776 (inactive) and 0.734 (inactive); in assay [11] (setting [19]), 0.201 and 0.472; in [12], 0.675 (inactive).

On to `NC(CO)(CO)CO`, for which the nuclear beta-catenin stimulation in assay [2] (at 10 µM) was 1.8% (inactive); in assay [2] (stimulation, at 2 µM), 3.7%. In addition, in assay [3], the insulin secretion stimulation is -0.6% (inactive). For the same compound, the viability decrease in [4] is -2.3% (inactive). Further, the tube area decrease in [5] is -6% (inactive). Further, in assay [6], the GLP1 secretion stimulation is 3.3% (inactive). The inhibition of viability in [7] is -37% (inactive). In addition, the values for the viability decrease (inhibition) in assay [8] and in assay [9] were -8% (inactive) and 2.75% (inactive), respectively. The fold change in [10] (setting [14]) is 0.909 (inactive); in assay [10] (setting [15]), 0.61. Also, the cell count in assay [10] (setting [16]) turned out to be 8750; in assay [10] (setting [17]), 9620. Also, the z-score in assay [11] (setting [18]) was -0.338 (inactive); in [11] (setting [19]), -0.156.

Take `CC(C)Nc1cccnc1N1CCN(C(=O)c2cc3cc(NS(C)(=O)=O)ccc3[nH]2)CC1`: in [1], the parasite load remaining was 42.2% (inactive). The viability in assay [1] came out at 102%. The nuclear beta-catenin stimulation is 0.8% (inactive) in [2] (at 10 µM) and -0.4% in [2] (stimulation, at 2 µM). The insulin secretion stimulation in assay [3] was -1.5% (inactive). In addition, in assay [4], the viability decrease was -11.6% (inactive). Also, in assay [5], the tube area decrease is -1.5% (inactive). Also, the GLP1 secretion stimulation in assay [6] was 2.1% (inactive). The inhibition of viability in [7] is 28.8% (inactive). Moreover, the results for the viability decrease (inhibition) in assay [8] and in [9] were 0.9% (inactive) and -21.2% (inactive), respectively. The fold change in [10] (setting [14]) is 0.904 (inactive); in assay [10] (setting [15]), 1.31. Besides, the cell count in [10] (setting [16]) came out at 9200; in assay [10] (setting [17]), 10200. Moreover, the z-score in assay [11] (setting [18]) is 0.775 (inactive) and 1.98 (active); in assay [11] (setting [19]) it was 0.201 and 1.19; in assay [12], 0.98 (inactive).

As for `CC(C)(CO)[C@@H](O)C(=O)NCCCO`, the parasite load remaining in [1] is 20.9% (inactive) and 97.7% (inactive) and 20.3% (inactive). Further, in assay [1], the viability is 47.1% and 90.5% and 98.9%. For the same compound, the nuclear beta-catenin stimulation in assay [2] (at 10 µM) was 1.6% (inactive); in assay [2] (stimulation, at 2 µM) it was 1.3%. Also, the insulin secretion stimulation in [3] was -2.9% (inactive). Moreover, in assay [4], the viability decrease was -4.45% (inactive). Moreover, the tube area decrease in assay [5] was 10.3% (inactive). Also, in assay [6], the GLP1 secretion stimulation was 3.1% (inactive). The inhibition of viability in assay [7] is 4.3% (inactive). Also, the results for the viability decrease (inhibition) in assay [8] and in [9] were 100% (active) and -5.1% (inactive), respectively. Besides, the fold change in assay [10] (setting [14]) was 0.883 (inactive) and 0.939 (inactive); in assay [10] (setting [15]), 1.21 and 2.44. The cell count in assay [10] (setting [16]) is 8270 and 12000; in assay [10] (setting [17]) it was 9370 and 12800. Further, the z-score in [11] (setting [18]) is 0.185 (inactive); in assay [11] (setting [19]) it was 0.0963. In addition, in assay [13], the remaining NAD is 10 nM (inactive).

Take `CC1(C)[C@@H](OC(=O)CCC(=O)O)CC[C@]2(C)[C@H]3C(=O)C=C4[C@@H]5C[C@@](C)(C(=O)O)CC[C@]5(C)CC[C@@]4(C)[C@]3(C)CC[C@@H]12`: the parasite load remaining in assay [1] is 77.3% (inactive). In addition, in assay [1], the viability came to 94.7%. Further, the nuclear beta-catenin stimulation in assay [2] (at 10 µM) is 4.8% (inactive); in [2] (stimulation, at 2 µM), 1.3%. The insulin secretion stimulation in [3] was -1% (inactive). Also, in [4], the viability decrease is 50.3% (active). For the same compound, the tube area decrease in [5] was 15.3% (inactive). In addition, in assay [6], the GLP1 secretion stimulation was 2.7% (inactive). Further, the inhibition of viability in [7] was 43.6% (inactive). Moreover, the viability decrease (inhibition) in assay [8] was 15.1% (inactive); in assay [9] it was 35.6% (inactive). Further, the fold change is 0.87 (inactive) in [10] (setting [14]) and 1.72 in assay [10] (setting [15]). Moreover, the values for the cell count in assay [10] (setting [16]) and in assay [10] (setting [17]) were 9330 and 10700, respectively. In addition, the figures for the z-score in assay [11] (setting [18]) and in assay [11] (setting [19]) were 0.704 (inactive) and 0.0878, respectively. Also, in assay [13], the remaining NAD is 10 nM (inactive).

With `CCN(CC)C(=O)/C(C#N)=C/c1cc(O)c(O)c([N+](=O)[O-])c1`, the parasite load remaining in assay [1] was 40.1% (inactive). For the same compound, the viability in assay [1] was found to be 102%. In addition, the nuclear beta-catenin stimulation is -0.4% (inactive) in assay [2] (at 10 µM) and 1.2% in [2] (stimulation, at 2 µM). Besides, in [3], the insulin secretion stimulation is 1.5% (inactive). For the same compound, in assay [4], the viability decrease was 36% (inactive). In addition, the tube area decrease in assay [5] is 61.4% (active). For the same compound, the GLP1 secretion stimulation in assay [6] is 0% (inactive). Also, the inhibition of viability in assay [7] was 29.2% (inactive). Further, the figures for the viability decrease (inhibition) in [8] and in assay [9] were 92.4% (active) and 35.8% (inactive), respectively. In addition, the fold change in [10] (setting [14]) is 0.873 (inactive); in assay [10] (setting [15]) it was 0.914. The figures for the cell count in [10] (setting [16]) and in [10] (setting [17]) were 10100 and 11500, respectively. The z-score in assay [11] (setting [18]) is -0.387 (inactive) and -1.06 (inactive); in assay [11] (setting [19]) it was -0.365 and -0.513; in assay [12], 0.125 (inactive). Also, the remaining NAD in assay [13] was 10 nM (inactive).

In the case of `C[C@H](NCCc1ccc(O)cc1)[C@H](O)c1ccc(O)cc1`, the parasite load remaining in assay [1] is 80.4% (inactive) and 86.8% (inactive). For the same compound, in assay [1], the viability is 111% and 73.3%. Moreover, the nuclear beta-catenin stimulation in assay [2] (at 10 µM) was -1.4% (inactive); in assay [2] (stimulation, at 2 µM) it was -0.2%. In addition, the insulin secretion stimulation in [3] was 4.3% (inactive). Also, the viability decrease in assay [4] is -8.6% (inactive). Also, the tube area decrease in assay [5] is 5.1% (inactive). Also, in [6], the GLP1 secretion stimulation is -4.3% (inactive). Besides, the inhibition of viability in [7] is 4.7% (inactive). The viability decrease (inhibition) in assay [8] is 0.4% (inactive); in assay [9], -16.7% (inactive). Further, the fold change in assay [10] (setting [14]) is 0.881 (inactive) and 0.9 (inactive); in assay [10] (setting [15]), 1.49 and 0.723. Moreover, the cell count in assay [10] (setting [16]) was 8830 and 9090; in assay [10] (setting [17]), 10000 and 10100. Moreover, the z-score in assay [11] (setting [18]) is -0.276 (inactive) and 0.441 (inactive); in [11] (setting [19]) it was -0.155 and 0.32.
